Results on nine molecules are retold here after PubChem BioAssay (NCI).

Among the test systems are HCT-15 colon; HT29 colon; SNB-75 CNS; SNB-19 CNS; U251 CNS; PC-3 prostate; UACC-62 melanoma; LOX IMVI melanoma; SK-MEL-28 melanoma; SK-MEL-2 melanoma; SN12C renal; UO-31 renal; ACHN renal; CAKI-1 renal; A498 renal; CCRF-CEM leukemia; MOLT-4 leukemia; EKVX NSCLC; TK-10 renal; SK-MEL-5 melanoma.
Holding throughout (assay): NCI-60 one-dose screen, 48 h (100 = growth as untreated, 0 = no growth, -100 = all killed)
What all share (details): 10 µM unless noted

SMILES strings stand for the structures. This is part of a sample that, as a whole, favours compounds with a hit. Of some 83,000 tested, about 20% had one in any assay.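 Note: values are percent growth. 100 is the growth of untreated cells, values between 100 and 0 indicate rising inhibition; between -100 and 0 indicates cell death.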 Unmarked numbers belong to inactive results. Activity calls are given as the source filed them. The calls were made as follows: active = growth percent below 10; inactive = the rest.

As for `CCCCNNC(=O)c1ccc(Br)cc1`, the growth with HCT-15 colon is 78.6%; in the test on HT29 colon it was 36.9%; in the test with SNB-75 CNS, 61.1%; with SNB-19 CNS, 76.6%; with U251 CNS it was 61.9%; in the test with PC-3 prostate, 61.4%. In addition, the growth in the test on UACC-62 melanoma was 40.9%; in the test with LOX IMVI melanoma it was 62.1%; in the test with SK-MEL-28 melanoma, 53.2%; in the test with SK-MEL-2 melanoma it was 44.5%; in the test on SN12C renal it was 75.1%; in the test on UO-31 renal, 25.1%. Also, the growth was 71.4% in the test with ACHN renal; 60.1% in the test on CAKI-1 renal; 30.2% in the test on A498 renal; 46.6% in the test with CCRF-CEM leukemia; 42.1% in the test with MOLT-4 leukemia.
For `COc1ccc(-c2csc3c2-n2cccc2C3=O)cc1O`, the growth in the test with HCT-15 colon is 17.4%; in the test with HT29 colon it was 23.9%; with SNB-75 CNS, 46.5%; in the test with SNB-19 CNS, 41.4%; in the test on U251 CNS it was 4.86% (active); with PC-3 prostate, 17.2%. In addition, the growth in the test with UACC-62 melanoma was 29.4%; in the test on LOX IMVI melanoma it was 22.5%; in the test with SK-MEL-28 melanoma, 61.5%; in the test with SK-MEL-2 melanoma it was 26.9%; with EKVX NSCLC, 56%; in the test with SN12C renal, 29.6%. The growth is 31.5% with UO-31 renal; 51.3% in the test on TK-10 renal; 31.7% with ACHN renal; 43.1% in the test with CAKI-1 renal; 38.5% in the test with A498 renal; 0.363% (active) in the test with CCRF-CEM leukemia. Also, the growth in the test on MOLT-4 leukemia is -10.8% (active).
Turning to `O=C1OCC2=C1C(c1ccc3c(c1)OCO3)CC(=O)N2c1cccc(Cl)c1` (stereo not drawn), the growth in the test on HCT-15 colon is 101%; with HT29 colon, 97.5%; in the test on SNB-75 CNS it was 80.7%; in the test on SNB-19 CNS it was 93%; in the test on U251 CNS, 99.9%; in the test on PC-3 prostate, 102%. Besides, the growth was 102% in the test with UACC-62 melanoma; 98% with LOX IMVI melanoma; 101% in the test on SK-MEL-28 melanoma; 103% in the test with SK-MEL-2 melanoma; 96.3% in the test on EKVX NSCLC; 95.9% with SN12C renal. The growth was 85.1% in the test with UO-31 renal; 99.6% in the test on TK-10 renal; 103% in the test with ACHN renal; 90.2% in the test on CAKI-1 renal; 84.6% with A498 renal; 90.9% with CCRF-CEM leukemia. Also, the growth in the test on MOLT-4 leukemia was 95.2%.
For the molecule `O=C1c2cc(S(=O)(=O)O)ccc2C(=O)c2c1cccc2[N+](=O)[O-]`, the growth in the test with HCT-15 colon was 110%; in the test with HT29 colon it was 104%; in the test on SNB-75 CNS it was 110%; in the test with SNB-19 CNS, 106%; with U251 CNS it was 99.2%; with SK-MEL-5 melanoma, 114%. The growth was 110% with UACC-62 melanoma; 103% with LOX IMVI melanoma; 121% in the test with SK-MEL-28 melanoma; 108% with SK-MEL-2 melanoma; 120% in the test on EKVX NSCLC; 103% in the test on SN12C renal. Moreover, the growth was 85.3% in the test with UO-31 renal; 116% in the test with TK-10 renal; 111% in the test with ACHN renal; 102% with CAKI-1 renal; 103% in the test with A498 renal; 97.8% with CCRF-CEM leukemia. Also, the growth in the test with MOLT-4 leukemia was 100%.
Regarding `COc1ccc(OC)c(C2C(C#N)=C(N)Oc3cc(O)ccc32)c1` (stereo not drawn), the growth was 94.4% with HCT-15 colon; 95.4% in the test on HT29 colon; 91.5% with SNB-75 CNS; 102% in the test with SNB-19 CNS; 99% in the test on U251 CNS; 95.5% with PC-3 prostate. The growth in the test with UACC-62 melanoma is 91.9%; in the test on LOX IMVI melanoma it was 100%; in the test with SK-MEL-28 melanoma, 103%; with SK-MEL-2 melanoma, 96.5%; with EKVX NSCLC, 88.7%; in the test on SN12C renal, 98%. Also, the growth with UO-31 renal is 81.7%; with TK-10 renal, 91.1%; in the test with ACHN renal it was 94.4%; in the test on CAKI-1 renal, 73.5%; in the test with A498 renal it was 92.2%; in the test on CCRF-CEM leukemia, 88.2%. In addition, the growth in the test with MOLT-4 leukemia was 88.2%.
Regarding `O=S(=O)(/N=C1C=C/C(=N\S(=O)(=O)c2ccccc2)c2ccccc2\1)c1ccccc1`, the growth was 106% in the test with HCT-15 colon; 118% in the test with HT29 colon; 96.1% with SNB-75 CNS; 116% with SNB-19 CNS; 92.6% with U251 CNS; 79.6% with PC-3 prostate. Further, the growth was 104% in the test with UACC-62 melanoma; 68.9% with LOX IMVI melanoma; 101% in the test on SK-MEL-28 melanoma; 114% in the test on SK-MEL-2 melanoma; 104% in the test on EKVX NSCLC; 101% in the test on SN12C renal. For the same molecule, the growth is 67.1% in the test with UO-31 renal; 147% in the test with TK-10 renal; 105% in the test with ACHN renal; 99.4% with CAKI-1 renal; 117% in the test with A498 renal; 71.7% with CCRF-CEM leukemia. In addition, the growth in the test on MOLT-4 leukemia was 87.1%.
Regarding `O=C(Nc1ccccc1O)c1ccc(NS(=O)(=O)c2cccc3cccnc23)cc1`, the growth was 63.9% with HCT-15 colon; 39.9% with HT29 colon; 48.5% in the test with SNB-75 CNS; 67.9% in the test with SNB-19 CNS; 46.5% in the test on U251 CNS; 59% in the test on PC-3 prostate. The growth with UACC-62 melanoma is 23.1%; with SK-MEL-28 melanoma, 37.6%; with SK-MEL-2 melanoma, 23.6%; in the test on SN12C renal it was 61.2%; in the test with UO-31 renal, 20.8%; in the test on ACHN renal, 52.1%. For the same molecule, the growth is 44.7% in the test with CAKI-1 renal, 45.5% in the test on A498 renal, 33.1% in the test with CCRF-CEM leukemia and 28.5% in the test on MOLT-4 leukemia.
For `COc1cc(/C=C/C(=O)C2=C(/C=C/c3ccc(O)c(OC)c3)NC(=O)NC2c2ccc(O)c(OC)c2)ccc1O` (stereo not drawn), the growth with HCT-15 colon was 97.4%; in the test on HT29 colon it was 54.1%; with SNB-75 CNS, 65.8%; in the test on SNB-19 CNS, 96.5%; in the test on U251 CNS it was 86.3%; in the test with PC-3 prostate it was 76.7%. The growth with UACC-62 melanoma is 94.2%; in the test on LOX IMVI melanoma, 98.7%; in the test on SK-MEL-28 melanoma, 103%; with SN12C renal it was 93.6%; in the test with UO-31 renal, 84.4%; in the test with ACHN renal, 88.2%. The growth in the test with CAKI-1 renal is 93.9%; in the test with A498 renal, 101%; in the test with CCRF-CEM leukemia, 69.8%; with MOLT-4 leukemia, 70.3%.
Regarding `O=C(COc1cccc(/C=C2\COc3ccccc3C2=O)c1)c1ccccc1`, the growth with HCT-15 colon was 33.1%; in the test on HT29 colon, 41.2%; in the test with SNB-75 CNS, 71%; in the test with SNB-19 CNS, 100%; with U251 CNS it was 60.9%; in the test on SK-MEL-5 melanoma, 47.7%. For the same molecule, the growth with UACC-62 melanoma was 59.4%; with LOX IMVI melanoma, 23.7%; in the test with SK-MEL-28 melanoma, 97.2%; in the test with SK-MEL-2 melanoma, 70.7%; in the test with EKVX NSCLC, 84%; in the test with SN12C renal it was 84.9%. The growth was 75.1% in the test on UO-31 renal; 92.2% in the test with TK-10 renal; 86.8% in the test on ACHN renal; 53.2% in the test on CAKI-1 renal; 86.9% with A498 renal; -32.7% (active) in the test with CCRF-CEM leukemia. Also, the growth with MOLT-4 leukemia is -21.9% (active).
